Data taken from PubChem BioAssay (NCI).
Compounds without any hit were thinned out: in the full panel of roughly 83,000, 20% have a hit.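 Method: cells in 96-well plates; compound added at one concentration; 48 h incubation; percent growth measured; values under 10 scored active.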 The source made the active and inactive calls.

Columns and labels:
Test in all cases: NCI-60 one-dose screen, 48 h (100 = growth as untreated, 0 = no growth, -100 = all killed)
Conditions in all cases: 10 µM unless noted
SK-MEL-2 melanoma = system: SK-MEL-2 melanoma
EKVX NSCLC = system: EKVX NSCLC
SN12C renal = system: SN12C renal
UO-31 renal = system: UO-31 renal
TK-10 renal = system: TK-10 renal
ACHN renal = system: ACHN renal
CAKI-1 renal = system: CAKI-1 renal
A498 renal = system: A498 renal
CCRF-CEM leukemia = system: CCRF-CEM leukemia
MOLT-4 leukemia = system: MOLT-4 leukemia
SR leukemia = system: SR leukemia
RPMI-8226 leukemia = system: RPMI-8226 leukemia
OVCAR-8 ovarian = system: OVCAR-8 ovarian
OVCAR-5 ovarian = system: OVCAR-5 ovarian
OVCAR-4 ovarian = system: OVCAR-4 ovarian
SK-OV-3 ovarian = system: SK-OV-3 ovarian
IGROV1 ovarian = system: IGROV1 ovarian
OVCAR-3 ovarian = system: OVCAR-3 ovarian
HS 578T breast = system: HS 578T breast
NCI/ADR-RES ovarian = system: NCI/ADR-RES ovarian

Measured: growth

c1ccc2sc(SCCCn3ccnc3)nc2c1
inactive: SK-MEL-2 melanoma 68.7% | EKVX NSCLC 90.5% | SN12C renal 84.2% | UO-31 renal 84.9% | TK-10 renal 84.2% | ACHN renal 100% | CAKI-1 renal 98% | A498 renal 80.6% | CCRF-CEM leukemia 81.6% | MOLT-4 leukemia 95.6% | SR leukemia 87.9% | RPMI-8226 leukemia 79% | OVCAR-8 ovarian 88.2% | OVCAR-5 ovarian 118% | OVCAR-4 ovarian 93.2% | SK-OV-3 ovarian 90.2% | IGROV1 ovarian 103% | OVCAR-3 ovarian 86.4% | HS 578T breast 102% | NCI/ADR-RES ovarian 94.2%

C[C@@]1(N2C(=O)OC[C@@H]2c2ccccc2)C(=O)N([C@H](CC(=O)N2CCC(N3CCCCC3)CC2)C(=O)NCc2cccc(C(F)(F)F)c2)[C@@H]1/C=C/c1ccccc1
inactive: SK-MEL-2 melanoma 64.8% | EKVX NSCLC 71.7% | SN12C renal 74.3% | UO-31 renal 57.8% | TK-10 renal 79.1% | ACHN renal 75.2% | CAKI-1 renal 82.8% | A498 renal 52.3% | CCRF-CEM leukemia 42.6% | MOLT-4 leukemia 10.7% | RPMI-8226 leukemia 37.1% | OVCAR-8 ovarian 89.8% | OVCAR-5 ovarian 115% | OVCAR-4 ovarian 66.3% | SK-OV-3 ovarian 78.9% | IGROV1 ovarian 72.1% | OVCAR-3 ovarian 73.2% | HS 578T breast 66.1% | NCI/ADR-RES ovarian 81.8%
active: SR leukemia -38.4%

CC#CC#Cc1cccc(=O)o1
inactive: EKVX NSCLC 20.7% | SN12C renal 81.6% | UO-31 renal 40.7% | TK-10 renal 73.7% | ACHN renal 68.5% | A498 renal 113% | CCRF-CEM leukemia 11.9% | MOLT-4 leukemia 64.9% | RPMI-8226 leukemia 45.6% | OVCAR-8 ovarian 65.8% | OVCAR-5 ovarian 101% | OVCAR-4 ovarian 91.6% | SK-OV-3 ovarian 104% | IGROV1 ovarian 65.1% | HS 578T breast 70.9% | NCI/ADR-RES ovarian 90.1%
active: SK-MEL-2 melanoma -47.3% | CAKI-1 renal 4.28% | SR leukemia -9.17% | OVCAR-3 ovarian 7.67%

CSc1ncnc2c1ncn2C1CCCO1 (stereo not given)
inactive: SK-MEL-2 melanoma 99.3% | EKVX NSCLC 95.6% | SN12C renal 99.1% | UO-31 renal 92.1% | TK-10 renal 106% | ACHN renal 99% | CAKI-1 renal 79.1% | A498 renal 146% | CCRF-CEM leukemia 109% | MOLT-4 leukemia 106% | SR leukemia 113% | RPMI-8226 leukemia 104% | OVCAR-8 ovarian 109% | OVCAR-5 ovarian 98.3% | OVCAR-4 ovarian 95.1% | SK-OV-3 ovarian 104% | IGROV1 ovarian 120% | OVCAR-3 ovarian 120% | HS 578T breast 103% | NCI/ADR-RES ovarian 101%

CNC(=O)c1cc(Oc2ccc3nc(NC(=O)Nc4ccc(CN5CCOCC5)c(C(F)(F)F)c4)sc3c2)ccn1
active: A498 renal 9.05% | MOLT-4 leukemia 3.75% | SR leukemia -0.0928% | RPMI-8226 leukemia 5.34% | OVCAR-3 ovarian 6.85% | NCI/ADR-RES ovarian 4.65%
inactive: SK-MEL-2 melanoma 32.9% | EKVX NSCLC 25.4% | SN12C renal 27.8% | UO-31 renal 26.6% | TK-10 renal 43.9% | ACHN renal 16.2% | CAKI-1 renal 19.4% | CCRF-CEM leukemia 17.7% | OVCAR-8 ovarian 18% | OVCAR-5 ovarian 38.6% | OVCAR-4 ovarian 20% | SK-OV-3 ovarian 79.1% | IGROV1 ovarian 40% | HS 578T breast 47.3%

CCN(CC)CC#CCOC(=O)[C@]1(C)CCC[C@@]2(C)[C@H]1CC(C=O)=C1C=C(C(C)C)CC[C@@H]12
inactive: SK-MEL-2 melanoma 88% | EKVX NSCLC 77.8% | SN12C renal 77.6% | UO-31 renal 52.6% | TK-10 renal 77.1% | ACHN renal 86.9% | CAKI-1 renal 101% | A498 renal 69.7% | CCRF-CEM leukemia 50.4% | MOLT-4 leukemia 50.1% | SR leukemia 20.1% | RPMI-8226 leukemia 27.8% | OVCAR-8 ovarian 73.5% | OVCAR-5 ovarian 82.7% | OVCAR-4 ovarian 69.5% | SK-OV-3 ovarian 73.4% | IGROV1 ovarian 63.2% | OVCAR-3 ovarian 69.1% | HS 578T breast 67.1% | NCI/ADR-RES ovarian 70.9%

COC1=CC(=O)C(OC)=C(OC)C1=O
inactive: SK-MEL-2 melanoma 99.3% | EKVX NSCLC 98.6% | SN12C renal 101% | UO-31 renal 104% | TK-10 renal 115% | ACHN renal 111% | CAKI-1 renal 95.4% | A498 renal 88.2% | CCRF-CEM leukemia 31.9% | SR leukemia 36.5% | RPMI-8226 leukemia 67.1% | OVCAR-8 ovarian 101% | OVCAR-5 ovarian 107% | OVCAR-4 ovarian 77.4% | SK-OV-3 ovarian 92.5% | IGROV1 ovarian 113% | OVCAR-3 ovarian 104% | HS 578T breast 95.5% | NCI/ADR-RES ovarian 100%
active: MOLT-4 leukemia -7.34%

COc1ccc(-c2cc(-c3ccc(N(C)C)cc3)nc(NC(=O)c3ccncc3)n2)cc1
inactive: SK-MEL-2 melanoma 116% | EKVX NSCLC 99.8% | SN12C renal 104% | UO-31 renal 72.1% | TK-10 renal 105% | ACHN renal 98.7% | CAKI-1 renal 95% | A498 renal 76.5% | CCRF-CEM leukemia 96.8% | MOLT-4 leukemia 111% | SR leukemia 121% | RPMI-8226 leukemia 93% | OVCAR-8 ovarian 97.7% | OVCAR-5 ovarian 109% | OVCAR-4 ovarian 122% | SK-OV-3 ovarian 117% | IGROV1 ovarian 95.2% | OVCAR-3 ovarian 98.8% | HS 578T breast 97.2% | NCI/ADR-RES ovarian 96.6%

Oc1ccc2c(=S)cc(-c3ccc(Br)cc3)oc2c1O
active: SN12C renal -4.08% | CCRF-CEM leukemia 5.37% | MOLT-4 leukemia 7.88% | SR leukemia 1.21% | RPMI-8226 leukemia -8.44% | OVCAR-8 ovarian -6.62% | OVCAR-4 ovarian -1.04% | OVCAR-3 ovarian -21.7% | NCI/ADR-RES ovarian -8.87%
inactive: SK-MEL-2 melanoma 63.8% | EKVX NSCLC 87.9% | UO-31 renal 17.4% | TK-10 renal 103% | ACHN renal 13.9% | CAKI-1 renal 65.8% | A498 renal 53.9% | OVCAR-5 ovarian 67.9% | SK-OV-3 ovarian 62.3% | IGROV1 ovarian 19% | HS 578T breast 84%

CC/C(Cc1ccccc1)=C(\c1ccc(OCCN2CCCC2)cc1)c1ccc(OC(C)=O)cc1
inactive: SK-MEL-2 melanoma 104% | EKVX NSCLC 80.3% | SN12C renal 83.4% | UO-31 renal 72.3% | TK-10 renal 88.7% | ACHN renal 89.7% | CAKI-1 renal 86.6% | A498 renal 87.9% | CCRF-CEM leukemia 88.1% | MOLT-4 leukemia 55.2% | SR leukemia 14.3% | RPMI-8226 leukemia 60.2% | OVCAR-8 ovarian 97.8% | OVCAR-5 ovarian 92.6% | OVCAR-4 ovarian 79% | SK-OV-3 ovarian 107% | IGROV1 ovarian 78% | OVCAR-3 ovarian 89.6% | HS 578T breast 85.5% | NCI/ADR-RES ovarian 75.5%

O=C(Nc1ccc(Oc2ccc(F)cc2)c(Cl)c1)c1cccnc1
inactive: SK-MEL-2 melanoma 91.3% | EKVX NSCLC 81.9% | SN12C renal 95.8% | UO-31 renal 80.9% | TK-10 renal 97.7% | ACHN renal 99.5% | CAKI-1 renal 86.9% | A498 renal 70.8% | CCRF-CEM leukemia 101% | MOLT-4 leukemia 105% | SR leukemia 75.1% | RPMI-8226 leukemia 87.3% | OVCAR-8 ovarian 98.6% | OVCAR-5 ovarian 99.9% | OVCAR-4 ovarian 85.2% | SK-OV-3 ovarian 110% | IGROV1 ovarian 95.4% | OVCAR-3 ovarian 85.8% | HS 578T breast 91.5% | NCI/ADR-RES ovarian 85.1%

COc1cc2c(cc1O)CCc1cc(O)cc(OC)c1-2
inactive: SK-MEL-2 melanoma 88.6% | EKVX NSCLC 92.7% | SN12C renal 89.4% | UO-31 renal 95.3% | TK-10 renal 126% | ACHN renal 95.4% | CAKI-1 renal 94.8% | A498 renal 79.4% | CCRF-CEM leukemia 70.7% | MOLT-4 leukemia 74.7% | SR leukemia 77.4% | RPMI-8226 leukemia 75.5% | OVCAR-8 ovarian 88.1% | OVCAR-5 ovarian 109% | OVCAR-4 ovarian 94.9% | SK-OV-3 ovarian 96.9% | IGROV1 ovarian 105% | OVCAR-3 ovarian 95.6% | HS 578T breast 83.3% | NCI/ADR-RES ovarian 99%

C[C@]12C[C@@H](c3ccoc3)OC(=O)[C@@H]1CC[C@]1(C)[C@@H]2CC[C@@H](O)[C@]1(C)O
inactive: SK-MEL-2 melanoma 74.7% | EKVX NSCLC 57.5% | SN12C renal 64.1% | UO-31 renal 75.5% | TK-10 renal 65% | ACHN renal 76.1% | CAKI-1 renal 88.2% | A498 renal 19.8% | CCRF-CEM leukemia 69.3% | MOLT-4 leukemia 67.3% | SR leukemia 74.5% | RPMI-8226 leukemia 101% | OVCAR-8 ovarian 104% | OVCAR-5 ovarian 137% | OVCAR-4 ovarian 128% | SK-OV-3 ovarian 105% | IGROV1 ovarian 102% | OVCAR-3 ovarian 112% | HS 578T breast 81.1% | NCI/ADR-RES ovarian 104%

O=C1O[C@H]([C@H](O)CO)C(O)=C1O
inactive: SK-MEL-2 melanoma 104% | EKVX NSCLC 110% | SN12C renal 104% | UO-31 renal 99.8% | TK-10 renal 104% | ACHN renal 93.9% | CAKI-1 renal 87.1% | A498 renal 94.3% | CCRF-CEM leukemia 109% | MOLT-4 leukemia 107% | SR leukemia 88.5% | RPMI-8226 leukemia 99.1% | OVCAR-8 ovarian 97% | OVCAR-5 ovarian 101% | OVCAR-4 ovarian 119% | SK-OV-3 ovarian 112% | IGROV1 ovarian 104% | OVCAR-3 ovarian 104% | HS 578T breast 117% | NCI/ADR-RES ovarian 96.6%

CCOC(=O)c1c2c(n3ccc(NC(=O)CCN4CCCCC4)cc13)C(=O)c1ncccc1C2=O
active: ACHN renal -52.5% | CCRF-CEM leukemia -22.9% | MOLT-4 leukemia -25.9% | SR leukemia -46.6% | RPMI-8226 leukemia -6.64% | OVCAR-8 ovarian -27% | OVCAR-5 ovarian -58.9% | OVCAR-4 ovarian -13.5% | OVCAR-3 ovarian -10.9%
inactive: SK-MEL-2 melanoma 52.1% | EKVX NSCLC 67.9% | SN12C renal 30.2% | UO-31 renal 10.3% | TK-10 renal 54% | CAKI-1 renal 16.9% | A498 renal 58.5% | SK-OV-3 ovarian 26.2% | IGROV1 ovarian 35.1% | HS 578T breast 40.2% | NCI/ADR-RES ovarian 36.8%

COCCCNc1nc(NC(=O)c2ccc(F)cc2C)cc(-c2cccnc2)n1
inactive: SK-MEL-2 melanoma 95.6% | EKVX NSCLC 108% | SN12C renal 91.1% | UO-31 renal 88.5% | TK-10 renal 111% | ACHN renal 109% | CAKI-1 renal 99.1% | A498 renal 85.4% | CCRF-CEM leukemia 96.5% | MOLT-4 leukemia 93.9% | SR leukemia 110% | RPMI-8226 leukemia 90.2% | OVCAR-8 ovarian 91.6% | OVCAR-5 ovarian 106% | OVCAR-4 ovarian 117% | SK-OV-3 ovarian 108% | IGROV1 ovarian 109% | OVCAR-3 ovarian 106% | HS 578T breast 94% | NCI/ADR-RES ovarian 94.2%
